Data: PubChem BioAssay (Tox21)
Results filed as inconclusive are left out. Values without a mark were called inactive. The source made the active and inactive calls. Calls come from the whole dose curve; as a rule, active = well fitted cell-killing curve with a large enough effect in the repeat runs; inconclusive = weak or mixed curves, or effect the other way; inactive = flat fitted curve, though single readings scatter.

assay: cAMP Responsive Elements (CRE) small molecule antagonists, cell-based qHTS assay: qHTS cell viability counter screen (AID 2060913); settings: CRE-bla HEK293T viability, CellTiter-Glo luminescence, 5 h; series mostly up to 92.4 µM; viability change, negative = cytotoxic: at the top concentration; note: nearly all actives have a fitted effect of over 40% in size
In short: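 CRE-bla HEK293T cells were seeded in assay medium with 10% dialyzed FBS, incubated 18 hrs at 37 C, then exposed to compounds plus 0.25 uM final NKH477 for 3 hrs. Viability was read by CellTiter-Glo luminescence after 30 min, in the same wells.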
% is set by controls: 0 for no effect and ±100 for the full control effect; potency is the fitted concentration of half-maximal effect.

Compound | Potency | viability change, negative = cytotoxic
O=S1(=O)OC(c2ccc(O)cc2)(c2ccc(O)cc2)c2ccccc21 | inactive | 
NCCCN1CCN(CCCN)CC1 |  | 0.396%
O=CCc1ccccc1 | inactive | 
O=C(O)c1cccc(O)c1 |  | -3.31%
CC(C)OC(=O)CCC(=O)OC(C)C |  | -1.57%
NCC[C@H](O)C(=O)N[C@@H]1C[C@H](N)[C@@H](O[C@H]2O[C@H](CN)[C@@H](O)[C@H](O)[C@H]2O)[C@H](O)[C@H]1O[C@H]1O[C@H](CO)[C@@H](O)[C@H](N)[C@H]1O |  | 0.2% [at 0.349 µM]
CCCCC(CC)COC(=O)CCCCC(=O)OCC(CC)CCCC (stereo not drawn) | inactive | 
NNc1nc(-c2ccc([N+](=O)[O-])cc2)cs1 |  | -6.32%
Oc1ccc(Cl)cc1Cc1cc(Cl)ccc1O | 50.8 µM (active) | 
O=C1OC(OC(=O)c2cccnc2Nc2cccc(C(F)(F)F)c2)c2ccccc21 (stereo not drawn) |  | 1% [at 42.5 µM]
O=C(O)c1c2ccccc2cc2ccccc12 |  | 7.03%
CCCCNc1ccccc1 |  | -3.34%
NNS(=O)(=O)c1ccc(Oc2ccc(S(=O)(=O)NN)cc2)cc1 |  | 2.88%
CC(=O)OCC(C)OC(C)=O (stereo not drawn) |  | -5.59%
CC[C@H]1OC(=O)[C@H](C)[C@@H](O[C@H]2C[C@@](C)(OC)[C@@H](O)[C@H](C)O2)[C@H](C)[C@@H](O[C@@H]2O[C@H](C)C[C@H](N(C)C)[C@H]2O)[C@](C)(OC)C[C@@H](C)C(=O)[C@H](C)[C@@H](O)[C@]1(C)O |  | -22.1%
CNCc1ccc(NC(=O)c2c[nH]c3c2C(=O)CCC3)cc1 |  | -0.0665%
CC=C(Cl)Cl |  | 4.8%
Clc1ccc(Nc2nnc(Cc3ccncc3)c3ccccc23)cc1 |  | 13.4% [at 42.5 µM]
